Reference: article PMC7862700, “An all-to-all approach to the identification of sequence-specific readers for epigenetic DNA modifications on cytosine”

Columns and labels:
Test in all cases: DAPPL (digital affinity profiling via proximity ligation, sequencing); 10 mM Tris-HCl pH 7.5, 50 mM NaCl, 1 mM DTT, 4% glycerol, room temperature, 30 min; GST-TFs on glutathione beads, 16-mer random dsDNA library, 0.1% formaldehyde crosslink after washing; high values mean tight binding
FLI1 = target: T1, FLI1 (Homo sapiens, UniProt Q01543 1-452); conditions: protein: recombinant; tags: N-terminal GST; dsDNA, one strand shown
T1 sequence: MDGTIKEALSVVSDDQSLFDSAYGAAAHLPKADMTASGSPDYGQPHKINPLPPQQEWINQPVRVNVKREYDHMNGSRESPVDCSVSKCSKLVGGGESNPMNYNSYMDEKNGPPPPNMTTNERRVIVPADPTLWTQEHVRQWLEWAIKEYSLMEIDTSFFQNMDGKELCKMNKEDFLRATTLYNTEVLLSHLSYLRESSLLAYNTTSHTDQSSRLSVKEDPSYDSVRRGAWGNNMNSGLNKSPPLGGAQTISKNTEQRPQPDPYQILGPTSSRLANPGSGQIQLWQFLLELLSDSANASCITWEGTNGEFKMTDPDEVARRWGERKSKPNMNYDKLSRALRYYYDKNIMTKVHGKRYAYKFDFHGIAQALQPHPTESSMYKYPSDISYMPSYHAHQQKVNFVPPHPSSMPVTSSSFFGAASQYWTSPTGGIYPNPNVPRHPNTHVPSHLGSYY
Summary of the method: (§1)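 Human transcription factors fused to GST were expressed in yeast, captured on glutathione beads, given DNA barcodes and pooled with a GST-only negative control. Pools were incubated with 200 nmole of a 16-mer random double-stranded DNA library in Tris/NaCl/DTT/glycerol buffer at room temperature for 30 min. They were then washed, crosslinked with 0.1% formaldehyde, proximity-ligated (BsaI/T4 ligase, 1 h, 37 °C), PCR-amplified and sequenced on an Illumina NextSeq500. Binding signal is each 6-mer's read frequency for a factor divided by its frequency for the GST control.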

ELK1 = target: T2, ELK1 (Homo sapiens, UniProt P19419 1-428); conditions: protein: recombinant; tags: N-terminal GST; dsDNA, one strand shown
T2 sequence: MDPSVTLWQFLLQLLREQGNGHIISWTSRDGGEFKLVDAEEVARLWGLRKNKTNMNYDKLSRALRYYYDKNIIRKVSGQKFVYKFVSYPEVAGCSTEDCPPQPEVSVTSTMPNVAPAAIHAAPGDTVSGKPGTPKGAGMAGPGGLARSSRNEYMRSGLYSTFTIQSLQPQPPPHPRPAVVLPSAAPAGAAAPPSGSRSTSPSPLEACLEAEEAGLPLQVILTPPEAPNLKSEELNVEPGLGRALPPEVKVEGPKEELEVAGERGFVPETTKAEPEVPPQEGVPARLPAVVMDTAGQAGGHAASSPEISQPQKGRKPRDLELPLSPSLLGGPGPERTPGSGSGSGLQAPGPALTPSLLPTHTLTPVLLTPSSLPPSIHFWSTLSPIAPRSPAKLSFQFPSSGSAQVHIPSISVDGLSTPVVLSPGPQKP
Summary of the method: as §1

GABPA = target: T3, GABPA (Homo sapiens, UniProt Q06546 1-454); conditions: protein: recombinant; tags: N-terminal GST; dsDNA, one strand shown
T3 sequence: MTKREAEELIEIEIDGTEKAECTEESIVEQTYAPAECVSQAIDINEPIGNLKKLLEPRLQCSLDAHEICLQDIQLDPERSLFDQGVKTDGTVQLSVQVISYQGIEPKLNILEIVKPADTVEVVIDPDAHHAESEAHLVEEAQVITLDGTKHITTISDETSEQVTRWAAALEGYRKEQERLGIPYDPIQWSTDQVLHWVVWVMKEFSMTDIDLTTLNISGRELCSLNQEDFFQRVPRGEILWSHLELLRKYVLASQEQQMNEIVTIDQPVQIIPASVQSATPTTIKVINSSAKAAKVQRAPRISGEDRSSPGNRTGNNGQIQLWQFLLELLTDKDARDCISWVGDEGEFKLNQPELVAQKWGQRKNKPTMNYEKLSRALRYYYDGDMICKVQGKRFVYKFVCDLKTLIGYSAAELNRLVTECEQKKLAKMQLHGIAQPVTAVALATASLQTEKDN
Summary of the method: as §1

ERG = target: T4, ERG (Homo sapiens, UniProt P11308 1-479); conditions: protein: recombinant; tags: N-terminal GST; dsDNA, one strand shown
T4 sequence: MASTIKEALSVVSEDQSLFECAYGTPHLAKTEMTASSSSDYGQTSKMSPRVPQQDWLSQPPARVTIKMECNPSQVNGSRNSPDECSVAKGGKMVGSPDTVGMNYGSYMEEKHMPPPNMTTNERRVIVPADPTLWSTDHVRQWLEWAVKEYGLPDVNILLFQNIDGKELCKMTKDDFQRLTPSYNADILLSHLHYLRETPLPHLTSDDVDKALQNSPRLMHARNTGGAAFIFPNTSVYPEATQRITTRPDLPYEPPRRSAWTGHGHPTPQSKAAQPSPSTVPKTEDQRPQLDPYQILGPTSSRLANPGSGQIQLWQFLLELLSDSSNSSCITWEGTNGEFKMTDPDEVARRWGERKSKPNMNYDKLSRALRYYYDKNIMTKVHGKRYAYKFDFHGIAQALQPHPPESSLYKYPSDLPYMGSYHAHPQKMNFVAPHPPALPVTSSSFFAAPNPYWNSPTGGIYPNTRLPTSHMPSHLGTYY
Summary of the method: as §1

ELF1 = ELF1 (Homo sapiens, UniProt P32519 1-619); conditions: protein: recombinant; tags: N-terminal GST; dsDNA, one strand shown
Chain of ELF1 (P32519 whole entry): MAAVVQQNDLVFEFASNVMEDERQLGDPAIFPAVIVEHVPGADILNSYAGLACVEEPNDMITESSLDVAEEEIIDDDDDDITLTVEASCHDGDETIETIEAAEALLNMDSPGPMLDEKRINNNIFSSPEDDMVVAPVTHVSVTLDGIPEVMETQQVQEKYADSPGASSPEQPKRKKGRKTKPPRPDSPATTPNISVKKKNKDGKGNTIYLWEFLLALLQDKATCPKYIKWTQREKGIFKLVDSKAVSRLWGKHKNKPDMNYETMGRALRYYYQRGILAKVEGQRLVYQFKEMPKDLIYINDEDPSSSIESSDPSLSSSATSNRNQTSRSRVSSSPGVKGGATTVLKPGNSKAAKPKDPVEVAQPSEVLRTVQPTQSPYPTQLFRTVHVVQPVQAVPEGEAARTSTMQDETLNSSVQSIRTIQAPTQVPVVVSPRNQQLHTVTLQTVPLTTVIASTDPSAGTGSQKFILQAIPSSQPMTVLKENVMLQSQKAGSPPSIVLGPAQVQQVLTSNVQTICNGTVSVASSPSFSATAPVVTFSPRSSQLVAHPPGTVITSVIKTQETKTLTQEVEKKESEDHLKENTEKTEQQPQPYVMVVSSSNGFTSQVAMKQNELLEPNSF
Summary of the method: as §1

EHF = target: T5, EHF (Homo sapiens, UniProt Q9NZC4 1-300); conditions: protein: recombinant; tags: N-terminal GST; dsDNA, one strand shown
T5 sequence: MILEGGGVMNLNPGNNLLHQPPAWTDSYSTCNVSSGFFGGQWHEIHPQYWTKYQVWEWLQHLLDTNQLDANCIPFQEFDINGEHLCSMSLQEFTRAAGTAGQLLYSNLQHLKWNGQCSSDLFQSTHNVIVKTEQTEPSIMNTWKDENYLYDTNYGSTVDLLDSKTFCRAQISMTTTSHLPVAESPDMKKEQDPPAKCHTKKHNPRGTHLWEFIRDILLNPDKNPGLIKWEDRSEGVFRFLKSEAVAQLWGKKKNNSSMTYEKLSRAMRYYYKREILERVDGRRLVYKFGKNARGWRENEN
Summary of the method: as §1

SPI1 = SPI1 (Homo sapiens, UniProt P17947 1-270); conditions: protein: recombinant; tags: N-terminal GST; dsDNA, one strand shown
Summary of the method: as §1

SPIB = SPIB (Homo sapiens, UniProt Q01892 1-262); conditions: protein: recombinant; tags: N-terminal GST; dsDNA, one strand shown
Chain of SPIB (Q01892 whole entry): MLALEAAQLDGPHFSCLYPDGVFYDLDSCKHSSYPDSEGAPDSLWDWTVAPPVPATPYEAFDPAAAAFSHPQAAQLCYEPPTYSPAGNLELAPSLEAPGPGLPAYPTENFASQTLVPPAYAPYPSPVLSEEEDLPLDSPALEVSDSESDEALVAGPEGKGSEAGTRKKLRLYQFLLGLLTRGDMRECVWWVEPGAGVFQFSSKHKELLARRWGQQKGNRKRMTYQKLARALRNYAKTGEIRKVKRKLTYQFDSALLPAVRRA
Summary of the method: as §1

ELK3 = target: T6, ELK3 (Homo sapiens, UniProt P41970 1-407); conditions: protein: recombinant; tags: N-terminal GST; dsDNA, one strand shown
T6 sequence: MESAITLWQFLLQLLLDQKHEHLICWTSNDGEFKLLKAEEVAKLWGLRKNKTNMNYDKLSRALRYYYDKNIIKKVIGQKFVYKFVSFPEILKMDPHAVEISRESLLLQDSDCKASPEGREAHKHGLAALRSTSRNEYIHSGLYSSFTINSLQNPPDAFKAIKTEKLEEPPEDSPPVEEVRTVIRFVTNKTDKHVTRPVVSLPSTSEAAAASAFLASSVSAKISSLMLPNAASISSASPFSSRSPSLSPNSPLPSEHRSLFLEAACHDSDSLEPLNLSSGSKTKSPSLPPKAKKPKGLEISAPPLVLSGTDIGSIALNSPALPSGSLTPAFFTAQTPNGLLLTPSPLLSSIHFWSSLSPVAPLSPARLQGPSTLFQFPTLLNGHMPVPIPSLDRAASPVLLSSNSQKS
Summary of the method: as §1

FEV = target: T7, FEV (Homo sapiens, UniProt Q99581 1-238); conditions: protein: recombinant; tags: N-terminal GST; dsDNA, one strand shown
T7 sequence: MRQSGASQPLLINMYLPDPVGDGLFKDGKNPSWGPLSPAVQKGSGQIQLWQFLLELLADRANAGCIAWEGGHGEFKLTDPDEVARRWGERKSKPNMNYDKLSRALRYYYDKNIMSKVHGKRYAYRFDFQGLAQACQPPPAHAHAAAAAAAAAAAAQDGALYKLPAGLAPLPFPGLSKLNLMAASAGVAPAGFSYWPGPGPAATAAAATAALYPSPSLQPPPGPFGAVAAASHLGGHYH
Summary of the method: as §1

ETV5 = ETV5 (Homo sapiens, UniProt P41161 1-510); conditions: protein: recombinant; tags: N-terminal GST; dsDNA, one strand shown
Chain of ETV5 (P41161 whole entry): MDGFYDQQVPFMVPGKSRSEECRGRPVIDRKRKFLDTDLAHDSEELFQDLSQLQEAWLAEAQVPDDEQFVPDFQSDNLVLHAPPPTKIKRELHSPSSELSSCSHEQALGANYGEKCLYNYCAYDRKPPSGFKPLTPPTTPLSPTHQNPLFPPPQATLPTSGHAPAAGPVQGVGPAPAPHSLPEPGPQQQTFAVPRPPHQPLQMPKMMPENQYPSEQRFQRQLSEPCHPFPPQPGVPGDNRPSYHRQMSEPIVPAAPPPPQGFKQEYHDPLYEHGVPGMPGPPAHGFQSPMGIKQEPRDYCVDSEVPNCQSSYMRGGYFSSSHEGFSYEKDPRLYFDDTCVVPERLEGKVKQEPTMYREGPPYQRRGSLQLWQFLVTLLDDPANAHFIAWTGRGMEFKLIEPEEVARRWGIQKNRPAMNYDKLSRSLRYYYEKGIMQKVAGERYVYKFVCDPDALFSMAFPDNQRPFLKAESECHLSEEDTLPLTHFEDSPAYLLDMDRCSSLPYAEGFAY
Summary of the method: as §1

HSF1 = HSF1 (Homo sapiens, UniProt Q00613 1-529); conditions: protein: recombinant; tags: N-terminal GST; chain copies: 3; dsDNA, one strand shown
Chain of HSF1 (Q00613 whole entry): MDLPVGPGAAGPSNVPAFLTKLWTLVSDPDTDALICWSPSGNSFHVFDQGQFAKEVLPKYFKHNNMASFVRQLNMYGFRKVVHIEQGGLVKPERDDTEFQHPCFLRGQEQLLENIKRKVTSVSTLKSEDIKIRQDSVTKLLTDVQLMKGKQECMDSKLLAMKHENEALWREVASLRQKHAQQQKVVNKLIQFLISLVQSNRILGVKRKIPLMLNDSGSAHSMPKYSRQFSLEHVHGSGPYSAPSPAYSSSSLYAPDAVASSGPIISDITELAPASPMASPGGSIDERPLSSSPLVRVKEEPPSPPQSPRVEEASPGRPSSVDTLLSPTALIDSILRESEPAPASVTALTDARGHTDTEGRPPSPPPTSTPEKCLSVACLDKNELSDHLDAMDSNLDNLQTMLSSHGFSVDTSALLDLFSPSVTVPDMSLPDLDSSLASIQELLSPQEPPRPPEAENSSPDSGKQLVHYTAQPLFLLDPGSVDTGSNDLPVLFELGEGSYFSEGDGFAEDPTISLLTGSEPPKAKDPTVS
Summary of the method: as §1

SPIC = target: T8, SPIC (Homo sapiens, UniProt Q8N5J4 1-248); conditions: protein: recombinant; tags: N-terminal GST; dsDNA, one strand shown
T8 sequence: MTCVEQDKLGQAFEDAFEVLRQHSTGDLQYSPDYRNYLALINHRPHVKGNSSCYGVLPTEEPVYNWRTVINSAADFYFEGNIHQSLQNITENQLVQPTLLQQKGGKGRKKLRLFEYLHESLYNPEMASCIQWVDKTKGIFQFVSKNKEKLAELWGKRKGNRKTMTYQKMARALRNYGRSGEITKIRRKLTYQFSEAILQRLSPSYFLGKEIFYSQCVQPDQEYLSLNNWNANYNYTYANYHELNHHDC
Summary of the method: as §1

ELF4 = ELF4 (Homo sapiens, UniProt Q99607 1-663); conditions: protein: recombinant; tags: N-terminal GST; dsDNA, one strand shown
Chain of ELF4 (Q99607 whole entry): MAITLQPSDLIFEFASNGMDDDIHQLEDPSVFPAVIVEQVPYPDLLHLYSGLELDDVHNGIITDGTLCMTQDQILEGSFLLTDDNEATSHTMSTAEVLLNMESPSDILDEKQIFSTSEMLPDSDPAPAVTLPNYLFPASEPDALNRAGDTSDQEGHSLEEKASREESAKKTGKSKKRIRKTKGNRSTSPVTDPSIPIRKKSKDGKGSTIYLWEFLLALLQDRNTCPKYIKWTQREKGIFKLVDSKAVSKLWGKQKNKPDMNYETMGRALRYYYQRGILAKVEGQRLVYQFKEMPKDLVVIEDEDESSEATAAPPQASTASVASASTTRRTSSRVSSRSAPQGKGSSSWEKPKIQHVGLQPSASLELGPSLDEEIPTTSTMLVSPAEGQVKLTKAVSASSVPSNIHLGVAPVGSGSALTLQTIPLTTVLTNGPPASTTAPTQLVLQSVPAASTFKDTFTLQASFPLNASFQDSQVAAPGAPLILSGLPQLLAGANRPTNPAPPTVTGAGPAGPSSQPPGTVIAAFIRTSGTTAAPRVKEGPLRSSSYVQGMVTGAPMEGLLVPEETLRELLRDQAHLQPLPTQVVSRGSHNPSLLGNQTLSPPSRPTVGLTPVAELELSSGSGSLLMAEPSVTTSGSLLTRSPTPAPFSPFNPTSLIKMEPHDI
Summary of the method: as §1

ELK4 = target: T9, ELK4 (Homo sapiens, UniProt P28324-2 1-405); conditions: protein: recombinant; tags: N-terminal GST; dsDNA, one strand shown
T9 sequence: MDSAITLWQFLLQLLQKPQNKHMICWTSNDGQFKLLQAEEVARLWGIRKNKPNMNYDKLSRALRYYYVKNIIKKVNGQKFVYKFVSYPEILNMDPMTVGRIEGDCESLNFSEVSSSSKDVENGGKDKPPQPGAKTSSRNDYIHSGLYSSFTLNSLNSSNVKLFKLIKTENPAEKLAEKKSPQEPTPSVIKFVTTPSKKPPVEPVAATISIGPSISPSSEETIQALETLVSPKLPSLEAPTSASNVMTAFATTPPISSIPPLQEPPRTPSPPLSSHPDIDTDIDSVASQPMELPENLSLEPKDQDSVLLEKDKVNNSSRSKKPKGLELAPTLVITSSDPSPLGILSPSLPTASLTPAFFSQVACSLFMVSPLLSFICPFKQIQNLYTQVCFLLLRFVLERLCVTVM
Summary of the method: as §1

ETV2 = target: T10, ETV2 (Homo sapiens, UniProt O00321 1-342); conditions: protein: recombinant; tags: N-terminal GST; dsDNA, one strand shown
T10 sequence: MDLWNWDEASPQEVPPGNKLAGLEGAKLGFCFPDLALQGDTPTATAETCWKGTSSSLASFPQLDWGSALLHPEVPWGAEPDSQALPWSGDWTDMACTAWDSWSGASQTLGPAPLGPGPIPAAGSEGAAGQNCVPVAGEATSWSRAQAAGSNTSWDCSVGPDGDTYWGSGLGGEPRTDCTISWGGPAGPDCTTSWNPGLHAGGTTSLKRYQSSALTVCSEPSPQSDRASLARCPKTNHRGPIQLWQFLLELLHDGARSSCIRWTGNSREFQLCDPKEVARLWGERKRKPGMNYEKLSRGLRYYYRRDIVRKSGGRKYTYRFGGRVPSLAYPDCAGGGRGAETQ
Summary of the method: as §1

ELF3 = target: T11, ELF3 (Homo sapiens, UniProt P78545 1-371); conditions: protein: recombinant; tags: N-terminal GST; dsDNA, one strand shown
T11 sequence: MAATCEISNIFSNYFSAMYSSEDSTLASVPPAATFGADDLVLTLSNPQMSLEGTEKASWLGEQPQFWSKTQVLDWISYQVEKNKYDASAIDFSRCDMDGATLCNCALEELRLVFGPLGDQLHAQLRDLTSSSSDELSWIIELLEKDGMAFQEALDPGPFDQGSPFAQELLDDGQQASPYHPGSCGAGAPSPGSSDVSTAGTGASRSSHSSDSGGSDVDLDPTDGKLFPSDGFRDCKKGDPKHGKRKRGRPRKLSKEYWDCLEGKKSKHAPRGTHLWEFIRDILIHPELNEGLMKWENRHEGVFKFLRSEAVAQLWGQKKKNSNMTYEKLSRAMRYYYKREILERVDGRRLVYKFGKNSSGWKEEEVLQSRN
Summary of the method: as §1

CRX = CRX (Homo sapiens, UniProt O43186 1-299); conditions: protein: recombinant; tags: N-terminal GST; dsDNA, one strand shown
Chain of CRX (O43186 whole entry): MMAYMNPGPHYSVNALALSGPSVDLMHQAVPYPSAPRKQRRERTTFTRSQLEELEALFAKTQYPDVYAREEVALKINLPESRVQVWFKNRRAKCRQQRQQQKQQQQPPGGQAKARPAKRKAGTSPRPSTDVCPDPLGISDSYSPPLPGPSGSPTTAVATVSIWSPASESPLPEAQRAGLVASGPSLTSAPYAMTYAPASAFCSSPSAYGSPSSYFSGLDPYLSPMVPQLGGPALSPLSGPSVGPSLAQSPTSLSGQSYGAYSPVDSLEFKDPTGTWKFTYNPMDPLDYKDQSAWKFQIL
Summary of the method: as §1

ETV1 = ETV1 (Homo sapiens, UniProt P50549 1-477); conditions: protein: recombinant; tags: N-terminal GST; dsDNA, one strand shown
Chain of ETV1 (P50549 whole entry): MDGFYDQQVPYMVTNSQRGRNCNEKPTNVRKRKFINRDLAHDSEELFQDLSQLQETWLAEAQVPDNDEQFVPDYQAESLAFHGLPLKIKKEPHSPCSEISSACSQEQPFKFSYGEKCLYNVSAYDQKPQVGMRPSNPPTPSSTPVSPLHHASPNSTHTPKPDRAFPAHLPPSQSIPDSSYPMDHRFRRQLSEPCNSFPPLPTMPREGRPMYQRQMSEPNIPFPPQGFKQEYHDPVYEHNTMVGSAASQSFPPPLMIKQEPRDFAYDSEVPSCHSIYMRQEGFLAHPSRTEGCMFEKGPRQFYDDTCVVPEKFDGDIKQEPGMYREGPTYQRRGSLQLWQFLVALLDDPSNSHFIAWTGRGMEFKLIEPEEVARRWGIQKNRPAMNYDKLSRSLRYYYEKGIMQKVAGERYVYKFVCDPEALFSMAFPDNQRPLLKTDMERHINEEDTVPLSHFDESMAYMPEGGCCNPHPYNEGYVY
Summary of the method: as §1

ATATAA
binding signal (FLI1): 1.15 fold enrichment (6-mer frequency, TF over GST control) | binding signal (ELK1): 1.22 fold enrichment (6-mer frequency, TF over GST control) | binding signal (GABPA): 1.2 fold enrichment (6-mer frequency, TF over GST control) | binding signal (ERG): 1.15 fold enrichment (6-mer frequency, TF over GST control) | binding signal (ELF1): 1.24 fold enrichment (6-mer frequency, TF over GST control) | binding signal (EHF): 1.21 fold enrichment (6-mer frequency, TF over GST control) | binding signal (SPI1): 1.1 fold enrichment (6-mer frequency, TF over GST control) | binding signal (SPIB): 1.22 fold enrichment (6-mer frequency, TF over GST control) | binding signal (ELK3): 1.25 fold enrichment (6-mer frequency, TF over GST control) | binding signal (FEV): 1.15 fold enrichment (6-mer frequency, TF over GST control) | binding signal (ETV5): 1.15 fold enrichment (6-mer frequency, TF over GST control) | binding signal (HSF1): 1.34 fold enrichment (6-mer frequency, TF over GST control) | binding signal (SPIC): 1.1 fold enrichment (6-mer frequency, TF over GST control) | binding signal (ELF4): 1.18 fold enrichment (6-mer frequency, TF over GST control) | binding signal (ELK4): 1.29 fold enrichment (6-mer frequency, TF over GST control) | binding signal (ETV2): 1.24 fold enrichment (6-mer frequency, TF over GST control) | binding signal (ELF3): 1.28 fold enrichment (6-mer frequency, TF over GST control) | binding signal (CRX): 1.68 fold enrichment (6-mer frequency, TF over GST control) | binding signal (ETV1): 1.16 fold enrichment (6-mer frequency, TF over GST control)
